Test results reported in the supplement of paper PMC7411054.
Counter-ions that a name gives are not always drawn.

Assays:
Settings in all cases: treatment time: 24 h
A549-ACTB-RAB5A [1] = experiment: lowest phenotypically active concentration; higher = less potent
Method in brief: (§1)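 Cells from fifteen gene-edited reporter lines (A549, HepG2 and WPMY1) were treated for 24 h at 0.3, 1, 3 or 9 µM and imaged live, four wells per condition. Features were normalised per well to solvent control wells. A condition deviated if ≥3 of 4 wells passed the 95th percentile of control Euclidean distances and was reproducible if its median replicate Pearson correlation beat the 95th percentile of non-replicates; phenotypic activity needed both.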

A549-TUBA1B-RELA [2] = experiment: as above
Method in brief: as §1

WPMY1-CANX-COX4 [3] = experiment: as above
Method in brief: as §1

A549-ACTB-RAB5A [4] = experiment: phenotypically active (imaging signature differs from DMSO and reproducible) at any of 0.3-9 uM (binary (1 = active, 0 = inactive)); higher = active
Method in brief: as §1

A549-CANX-COX4 = experiment: as above
Method in brief: as §1

A549-GM130-SQSTM1 [5] = experiment: as above
Method in brief: as §1

A549-TP53BP1-CLTA = experiment: as above
Method in brief: as §1

A549-TUBA1B-RELA [6] = experiment: as above
Method in brief: as §1

HepG2-ACTB-RAB5A = experiment: as above
Method in brief: as §1

HepG2-CANX-COX4 = experiment: as above
Method in brief: as §1

HepG2-GM130-SQSTM1 = experiment: as above
Method in brief: as §1

HepG2-TP53BP1-CLTA = experiment: as above
Method in brief: as §1

HepG2-TUBA1B-RELA = experiment: as above
Method in brief: as §1

WPMY1-ACTB-RAB5A = experiment: as above
Method in brief: as §1

WPMY1-CANX-COX4 [7] = experiment: as above
Method in brief: as §1

WPMY1-GM130-SQSTM1 [8] = experiment: as above
Method in brief: as §1

WPMY1-TP53BP1-CLTA = experiment: as above
Method in brief: as §1

WPMY1-TUBA1B-RELA = experiment: as above
Method in brief: as §1

A549-GM130-SQSTM1 [9] = experiment: lowest phenotypically active concentration; higher = less potent
Method in brief: as §1

WPMY1-GM130-SQSTM1 [10] = experiment: as above
Method in brief: as §1

CCC(=O)N1CCOc2c(cc(-c3ccc(OC)c(OC)c3)cc2OC[C@H]2CCCN(C)C2)C1
active: phenotypically active (A549-ACTB-RAB5A [4]) 1 | phenotypically active (A549-TUBA1B-RELA [6]) 1 | phenotypically active (HepG2-ACTB-RAB5A) 1 | phenotypically active (HepG2-CANX-COX4) 1 | phenotypically active (HepG2-TUBA1B-RELA) 1 | phenotypically active (WPMY1-CANX-COX4 [7]) 1
inactive: phenotypically active (A549-CANX-COX4) 0 | phenotypically active (A549-GM130-SQSTM1 [5]) 0 | phenotypically active (A549-TP53BP1-CLTA) 0 | phenotypically active (HepG2-GM130-SQSTM1) 0 | phenotypically active (HepG2-TP53BP1-CLTA) 0 | phenotypically active (WPMY1-ACTB-RAB5A) 0 | phenotypically active (WPMY1-GM130-SQSTM1 [8]) 0 | phenotypically active (WPMY1-TP53BP1-CLTA) 0 | phenotypically active (WPMY1-TUBA1B-RELA) 0
9 µM: lowest phenotypically active concentration (A549-ACTB-RAB5A [1]) | lowest phenotypically active concentration (A549-TUBA1B-RELA [2]) | lowest phenotypically active concentration (WPMY1-CANX-COX4 [3])

CC1CNCCN1S(=O)(=O)c1cccc2cnccc12 (stereo not drawn) [H-7 dihydrochloride]
9 µM: lowest phenotypically active concentration (A549-ACTB-RAB5A [1]) | lowest phenotypically active concentration (A549-GM130-SQSTM1 [9]) | lowest phenotypically active concentration (WPMY1-CANX-COX4 [3]) | lowest phenotypically active concentration (WPMY1-GM130-SQSTM1 [10])
inactive: phenotypically active (A549-CANX-COX4) 0 | phenotypically active (A549-TP53BP1-CLTA) 0 | phenotypically active (A549-TUBA1B-RELA [6]) 0 | phenotypically active (HepG2-ACTB-RAB5A) 0 | phenotypically active (HepG2-TP53BP1-CLTA) 0 | phenotypically active (WPMY1-TP53BP1-CLTA) 0
active: phenotypically active (A549-ACTB-RAB5A [4]) 1 | phenotypically active (A549-GM130-SQSTM1 [5]) 1 | phenotypically active (HepG2-CANX-COX4) 1 | phenotypically active (HepG2-GM130-SQSTM1) 1 | phenotypically active (HepG2-TUBA1B-RELA) 1 | phenotypically active (WPMY1-ACTB-RAB5A) 1 | phenotypically active (WPMY1-CANX-COX4 [7]) 1 | phenotypically active (WPMY1-GM130-SQSTM1 [8]) 1 | phenotypically active (WPMY1-TUBA1B-RELA) 1

COc1ccc(CCc2nc3cc(-c4c(C)noc4C)ccc3n2C[C@H](C)N2CCOCC2)cc1Cl
inactive: phenotypically active (A549-CANX-COX4) 0 | phenotypically active (A549-GM130-SQSTM1 [5]) 0 | phenotypically active (A549-TP53BP1-CLTA) 0 | phenotypically active (A549-TUBA1B-RELA [6]) 0 | phenotypically active (WPMY1-CANX-COX4 [7]) 0 | phenotypically active (WPMY1-TP53BP1-CLTA) 0
active: phenotypically active (A549-ACTB-RAB5A [4]) 1 | phenotypically active (HepG2-ACTB-RAB5A) 1 | phenotypically active (HepG2-CANX-COX4) 1 | phenotypically active (HepG2-GM130-SQSTM1) 1 | phenotypically active (HepG2-TP53BP1-CLTA) 1 | phenotypically active (HepG2-TUBA1B-RELA) 1 | phenotypically active (WPMY1-ACTB-RAB5A) 1 | phenotypically active (WPMY1-GM130-SQSTM1 [8]) 1 | phenotypically active (WPMY1-TUBA1B-RELA) 1
9 µM: lowest phenotypically active concentration (WPMY1-GM130-SQSTM1 [10])
3 µM: lowest phenotypically active concentration (A549-ACTB-RAB5A [1])

N#Cc1ccc2ncnc(NCCc3ccccc3)c2c1 [Senexin A]
inactive: phenotypically active (A549-CANX-COX4) 0 | phenotypically active (A549-TP53BP1-CLTA) 0 | phenotypically active (A549-TUBA1B-RELA [6]) 0 | phenotypically active (HepG2-ACTB-RAB5A) 0 | phenotypically active (HepG2-GM130-SQSTM1) 0 | phenotypically active (HepG2-TP53BP1-CLTA) 0 | phenotypically active (HepG2-TUBA1B-RELA) 0 | phenotypically active (WPMY1-GM130-SQSTM1 [8]) 0 | phenotypically active (WPMY1-TP53BP1-CLTA) 0
active: phenotypically active (A549-ACTB-RAB5A [4]) 1 | phenotypically active (A549-GM130-SQSTM1 [5]) 1 | phenotypically active (HepG2-CANX-COX4) 1 | phenotypically active (WPMY1-ACTB-RAB5A) 1 | phenotypically active (WPMY1-CANX-COX4 [7]) 1 | phenotypically active (WPMY1-TUBA1B-RELA) 1
3 µM: lowest phenotypically active concentration (A549-ACTB-RAB5A [1]) | lowest phenotypically active concentration (A549-GM130-SQSTM1 [9]) | lowest phenotypically active concentration (WPMY1-CANX-COX4 [3])

O=C(Nc1ccc(CN2CCOCC2)cc1)c1ccc(-c2cccc(Cl)c2)o1
active: phenotypically active (A549-ACTB-RAB5A [4]) 1 | phenotypically active (A549-TUBA1B-RELA [6]) 1 | phenotypically active (HepG2-TUBA1B-RELA) 1
inactive: phenotypically active (A549-CANX-COX4) 0 | phenotypically active (A549-GM130-SQSTM1 [5]) 0 | phenotypically active (A549-TP53BP1-CLTA) 0 | phenotypically active (HepG2-ACTB-RAB5A) 0 | phenotypically active (HepG2-CANX-COX4) 0 | phenotypically active (HepG2-GM130-SQSTM1) 0 | phenotypically active (HepG2-TP53BP1-CLTA) 0 | phenotypically active (WPMY1-ACTB-RAB5A) 0 | phenotypically active (WPMY1-CANX-COX4 [7]) 0 | phenotypically active (WPMY1-GM130-SQSTM1 [8]) 0 | phenotypically active (WPMY1-TP53BP1-CLTA) 0 | phenotypically active (WPMY1-TUBA1B-RELA) 0
9 µM: lowest phenotypically active concentration (A549-ACTB-RAB5A [1]) | lowest phenotypically active concentration (A549-TUBA1B-RELA [2])

COc1cc2c(cc1OC)-c1c/c(=N/c3c(C)cc(C)cc3C)n(C)c(=O)n1CC2 [Trequinsin hydrochloride]
inactive: phenotypically active (A549-CANX-COX4) 0 | phenotypically active (A549-TP53BP1-CLTA) 0 | phenotypically active (A549-TUBA1B-RELA [6]) 0 | phenotypically active (HepG2-GM130-SQSTM1) 0 | phenotypically active (HepG2-TP53BP1-CLTA) 0 | phenotypically active (HepG2-TUBA1B-RELA) 0
active: phenotypically active (A549-ACTB-RAB5A [4]) 1 | phenotypically active (A549-GM130-SQSTM1 [5]) 1 | phenotypically active (HepG2-ACTB-RAB5A) 1 | phenotypically active (HepG2-CANX-COX4) 1 | phenotypically active (WPMY1-ACTB-RAB5A) 1 | phenotypically active (WPMY1-CANX-COX4 [7]) 1 | phenotypically active (WPMY1-GM130-SQSTM1 [8]) 1 | phenotypically active (WPMY1-TP53BP1-CLTA) 1 | phenotypically active (WPMY1-TUBA1B-RELA) 1
9 µM: lowest phenotypically active concentration (A549-ACTB-RAB5A [1]) | lowest phenotypically active concentration (A549-GM130-SQSTM1 [9]) | lowest phenotypically active concentration (WPMY1-CANX-COX4 [3]) | lowest phenotypically active concentration (WPMY1-GM130-SQSTM1 [10])
